# HT1080NT lethal: kills 2HG-producing HT-1080-NT fibrosarcoma cells | HT-1080-NT fibrosarcoma viability, CellTiter-Glo ATP luminescence, 48 h | Potency, µM (highest dose often 46.1 µM), for the others: top-dose activity, negative = less viability, most hits filed as cytotoxic | 1.6% of 360,000 active;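 note: NT is the 2HG producing partner of a matched IDH1 knockdown line; 0% = DMSO-treated cells and -100% = media-only wells without cells; nearly all actives have a fitted effect of over 55% in size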
#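 Luminescent CellTiter-Glo readout after 48 hours of compound exposure at 37 degrees C defined viability of HT-1080-NT cells. Activity was normalized to DMSO wells and cell-free media wells; concentration-response curves were fitted and assigned curve classes.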
# DT40 TDP1 CPT: DT40-hTDP1 cell growth loss with CPT. 12% of 420,000 active. Potency, µM (highest dose often 46.2 µM), inactives show top-dose activity change, negative = growth inhibition, most hits filed as inhibitors. chicken DT40 Tdp1-/-;hTDP1 cells + 20 nM CPT, ATP luminescence, 48 h; note: % is set by controls: 0 for no effect and ±100 for the full control effect; nearly all actives have a fitted effect of over 55% in size
#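 Chicken DT40 Tdp1-/- cells complemented with human TDP1, 400 cells/well, exposed to compounds plus 20 nM camptothecin for at least 48 h at 37 C; viability read as ATP content by CellTiter-Glo luminescence.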
# HepG2 tox: kills HepG2 cells in TGF-b inhibitor counter-screen | 0.76% of 410,000 active | Potency, µM (series often up to 46.1 µM), for the others: top-dose activity change, negative = cytotoxicity, hits mostly cytotoxic | HepG2 CAGA-GFP viability, ATP luminescence, 18 h
#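 CellTiter-Glo luminescence gave cytotoxicity after 18 hours at 37 degrees C. The cells were HepG2 CAGA-GFP in 1% FBS DMEM, stimulated with 500 pg/mL TGF-beta after compound addition. %Activity was normalised to no-cell wells (complete cell-killing) and DMSO (no toxicity), and curves were fitted and classified.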
# TGFb SMAD3 inh: inhibitors of TGF-b signaling | HepG2 CAGA-GFP TGF-b/SMAD3 reporter, GFP fluorescence, 18 h; TGF-beta stimulated, 500 pg/mL final | Potency, µM (doses to about 46.1 µM), inactives show at the top dose activity, negative = inhibition, usual class: inhibitors | 1.2% of 410,000 active | AID 588855; note: % is set by controls: 0 for no effect and ±100 for the full control effect; nearly all actives have a fitted effect of over 65% in size
#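 Smad-responsive CAGA-GFP expression was quantified in HEPG2 cells exposed to compounds and 500 pg/mL final TGF-beta for 18 h at 37 degrees C; unstimulated wells defined full inhibition.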
# DT40 TDP1 no CPT: qHTS for Inhibitors of human tyrosyl-DNA phosphodiesterase 1 (TDP1): qHTS in cells in absence of CPT; DT40 Tdp1-/- hTDP1 cells, no CPT, ATP luminescence, 48 h; Potency, µM (titrated, usually from 46.2 µM), without a hit: at the highest dose activity change, negative = growth inhibition, actives largely listed as inhibitors; 15% of 420,000 active; AID 686978, 2013; note: % is set by controls: 0 for no effect and ±100 for the full control effect; nearly all actives have a fitted effect of over 55% in size
#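 A cellular qHTS used chicken DT40 cells lacking endogenous Tdp1 but carrying stably transfected human TDP1. Compounds were applied without camptothecin, and cell growth kinetics were judged by ATP-dependent luminescence after ≥48 hr.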
# HT1080 IDH1KD tx: kills HT-1080 cells with IDH1 knockdown; HT-1080 IDH1 knockdown viability, ATP luminescence, 48 h; Potency, µM (series often up to 46.1 µM), without a hit: at the highest dose activity, negative = toxicity, hits mostly cytotoxic; 2% of 360,000 active;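 note: 0% = DMSO wells and -100% = cell-free medium wells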
#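 Knockdown cells (IDH1KD HT-1080) received compounds 2 h after plating at 750 cells/well and were kept 48 h at 37 °C in 5% FBS RPMI. A CellTiter-Glo luminescence read gave % activity for curve fitting.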
# An asterisk follows results filed as active; ? = inconclusive; / = no result given; [ ] = remark or other dose. The list is not random: actives were taken first. Their share in the collection is about 17%. Calls come from the whole dose curve; as a rule, active = well fitted curve in the direction sought with a large enough effect; inconclusive = small, poorly fitted or top-dose-only effect, or another doubt; inactive = no such curve, though single readings can be large; an effect the other way counts as inactive or inconclusive. Potency is the fitted concentration of half-maximal effect.
SMILES,HT1080NT lethal,DT40 TDP1 CPT,HepG2 tox,TGFb SMAD3 inh,DT40 TDP1 no CPT,HT1080 IDH1KD tx
COCCn1c(SCC(=O)Nc2cc(C)on2)nc2c(c1=O)SC(C)C2 (stereo not drawn),9%,-29%,-2%,6%,?,1%
CC(C)NC(=O)c1sc(=S)n2c1[nH]c(=O)c1ccc(C(=O)NCCc3ccc(Cl)cc3)cc12,9%,?,-7%,0%,?,3%
Cc1ccc(C)n1-c1ccc(N(C)C)cc1,-24%,?,-4%,0%,29µM*,-16%
Cn1c(=O)c(-c2cc(F)cc(F)c2)nc2cncnc21,/,-14%,/,/,-6%,/
O=C(NNC(=S)NC(=O)c1ccco1)c1ccc(NC(=O)c2ccccc2)cc1,-7%,16µM*,-29%,11%,21µM*,-9%
c1ccc(-c2nnc3nc(N4CCCCC4)nc(N4CCCCC4)n23)cc1,20%,18µM*,-28%,0%,15µM*,9%
O=C(CN1C(=O)S/C(=C\c2ccccc2F)C1=O)Nc1ccccc1O,-5%,-21%,-47%,?,-9%,-3%
Cc1ccc(-c2noc(C3CCCN(C(=O)c4ccc(Cl)cc4)C3)n2)o1 (stereo not drawn),-19%,?,16%,2%,13µM*,-17%
COc1ccc(/C=C/C(=O)NC(=S)Nc2cc3oc4ccccc4c3cc2OC)cc1,11%,9.2µM*,1%,13%,?,26%
Cc1ccc(CN2CCOc3ccc(CN4CCC(Oc5cccnc5)CC4)cc3C2)o1,/,6%[9.04 µM],/,/,?,/
CC(=O)Nc1ncc([N+](=O)[O-])s1,/,-21%,/,/,-12%,/
NC(=S)n1[nH]c(-c2ccc([N+](=O)[O-])cc2)c(N=Nc2ccc(Cl)cc2)c1=O,2.6µM*,?,2.5µM*,2.5µM*,?,4.1µM*
Cc1ccccc1OCCC(=O)NNC(=O)c1ccccc1F,11%,4%,-4%,2%,-17%,14%
COc1ccc(OC)c(CNn2c(-c3ccccc3F)nc3ccccc3c2=O)c1,-4%,?,-39%,6%,18µM*,-13%
COc1ccc(-c2ccc(OC)c([C@H]3[C@H]4C=CC[C@@H](C)[C@@H]4C(=O)N3Cc3ccccc3)c2)cc1C,16%,?,10%,-4%,10µM*,8%
OC(c1ccccc1)(c1nc(-c2cc(F)cc(F)c2)cs1)C(F)(F)F (stereo not drawn),?,?,-106%,?,?,?
Nc1ccccc1SC(CC(=O)c1ccccc1)c1ccc([N+](=O)[O-])cc1 (stereo not drawn),-9%,15µM*,-64%,?,16µM*,?
C[C@H](CO)N1C[C@H](C)[C@@H](CN(C)S(=O)(=O)c2cn(C)cn2)Oc2ccc(NC(=O)Cc3ccccc3)cc2C1=O,11%,-6%,-4%,10%,-12%,13%
Nc1nc(N)nc(-c2ccc(Cl)c(Cl)c2)n1,-5%,21µM*,-25%,?,12µM*,-1%
CC(C)=CCC[C@H](C)C[C@@H]1CC2=C(C(=O)OC(C)(C)O2)[C@@H](c2ccc(F)cc2)O1,13%,?,/,/,16µM*,3%
CN(C)c1ccc(C(=O)n2nnc3ccccc32)cc1,?,23µM*,-1%,2%,?,16µM*

# Bioassay records as filed in PubChem BioAssay.
